Source: PubChem BioAssay (National Center for Advancing Translational Sciences (NCATS))
Hits are enriched below; roughly 18% of the tested compounds scored in any of these assays.
Six1-Eya2 blk: blocks human Six1 binding to Eya2 | AID 651725 | 0.56% of 360,000 active | activity change, % (concentration not given with the values) | Q15475+O00167 | AlphaScreen GST-Six1/His-Eya2 binding, biochemical; active compounds read low; in the data active = activity change below about -65%; inconclusive = mostly about -30% to -63%
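Compounds are tested against tagged Six1 and Eya2 proteins bridged by glutathione donor and nickel acceptor beads; after a one-hour incubation at 37 °C without light, AlphaScreen emission is recorded.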
DT40 TDP1 no CPT: qHTS for Inhibitors of human tyrosyl-DNA phosphodiesterase 1 (TDP1): qHTS in cells in absence of CPT | DT40 Tdp1-/- hTDP1 cells, no CPT, ATP luminescence, 48 h | 15% of 420,000 active | Potency, µM (titrated, usually from 46.2 µM), for the others: at the highest dose activity change, negative = growth inhibition, most hits filed as inhibitors | AID 686978, 2013; note: potency is the fitted concentration of half-maximal effect; nearly all actives have a fitted effect of over 55% in size
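Compound effects on proliferation are scored in DT40 Tdp1-/-;hTDP1 cells in the absence of CPT. ATP levels (CellTiter-Glo luminescence) are recorded after a ≥48 hr, 37 °C incubation.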
TDP1 block: blocks human tyrosyl-DNA phosphodiesterase 1; recombinant TDP1, AlphaScreen DNA substrate cleavage; Potency, µM (titrated, usually from 130 µM), without a hit: at the top dose activity change, negative = inhibition, actives largely listed as inhibitors; 0.28% of 350,000 active; note: potency is the fitted concentration of half-maximal effect; nearly all actives have a fitted effect of over 40% in size
Target sequence (Q9NUW8 whole entry, looked up): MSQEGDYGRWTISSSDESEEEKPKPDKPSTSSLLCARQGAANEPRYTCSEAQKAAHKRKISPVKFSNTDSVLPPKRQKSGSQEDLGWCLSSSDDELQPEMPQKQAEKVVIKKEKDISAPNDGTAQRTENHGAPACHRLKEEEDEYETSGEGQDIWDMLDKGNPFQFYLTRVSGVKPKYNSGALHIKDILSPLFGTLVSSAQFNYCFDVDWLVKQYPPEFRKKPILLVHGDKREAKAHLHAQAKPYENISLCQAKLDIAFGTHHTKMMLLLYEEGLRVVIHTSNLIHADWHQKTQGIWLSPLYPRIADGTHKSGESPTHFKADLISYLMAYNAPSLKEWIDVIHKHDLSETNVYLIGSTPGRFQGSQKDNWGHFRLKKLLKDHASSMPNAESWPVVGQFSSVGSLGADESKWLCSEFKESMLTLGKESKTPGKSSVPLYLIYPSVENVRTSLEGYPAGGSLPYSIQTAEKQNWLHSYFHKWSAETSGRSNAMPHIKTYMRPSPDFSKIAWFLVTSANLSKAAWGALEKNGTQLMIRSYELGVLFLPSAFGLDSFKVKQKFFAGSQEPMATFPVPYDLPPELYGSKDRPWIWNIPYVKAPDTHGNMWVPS
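Recombinant E. coli-expressed Tdp1 (1 nM) preincubated with compound 15 min at RT, then 5'-biotin/3'-phosphotyrosine-FITC DNA substrate (15 nM) added for 5 min. AlphaScreen beads (10 ug/ml) added, 10 min RT; tyrosine-FITC cleavage read as signal loss.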
CtBP-E1A blk: blocks the CtBP interaction with E1A | activity change, % (concentration not given with the values) | AlphaScreen GST-E1A/His-CtBP binding, 1536-well; active compounds read low | 0.49% of 340,000 active | AID 651724; in the data active = activity change below about -65%; inconclusive = mostly about -30% to -63%
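Protein mix (5X: 125 nM each GST-E1A, His-CtBP) was incubated with pinned compound 2 h at 37 deg C in dark, in 50 mM Tris pH 8.0 buffer with 300 mM NaCl. Glutathione donor and nickel acceptor beads followed; AlphaScreen signal read after 1 h.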
IL-1B inflam inh: inflammasome signaling inhibition, IL-1 beta readout. THP-1 LPS/ATP IL-1B secretion, AlphaLISA, 16 h; active compounds read low. activity change, % at 57.5 µM. 4.7% of 360,000 active; in the data active = activity change below about -50%; inconclusive = mostly about -30% to -49%
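THP-1 cells pretreated 1 hr with compounds (up to 57.5 uM final), then stimulated with LPS (250 ng/mL final) plus ATP (1.25 mM final); secreted IL-1B measured by AlphaLISA after 16 hr, decreased signal indicating inhibition.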
DT40 TDP1 CPT: DT40-hTDP1 cell growth loss with CPT; chicken DT40 Tdp1-/-;hTDP1 cells + 20 nM CPT, ATP luminescence, 48 h; Potency, µM (series often up to 46.2 µM), without a hit: at the top dose activity change, negative = growth inhibition, most hits filed as inhibitors; 12% of 420,000 active; note: potency is the fitted concentration of half-maximal effect; nearly all actives have a fitted effect of over 55% in size
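Chicken DT40 Tdp1-/- cells complemented with human TDP1, 400 cells/well, exposed to compounds plus 20 nM camptothecin for at least 48 h at 37 C; viability read as ATP content by CellTiter-Glo luminescence.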
Active calls of the source: *. Unless noted, calls come from the whole dose curve; as a rule, active = well fitted curve in the direction sought with a large enough effect; inconclusive = small, poorly fitted or top-dose-only effect, or another doubt; inactive = no such curve, though single readings can be large; an effect the other way counts as inactive or inconclusive. % is set by controls: 0 for no effect and ±100 for the full control effect.

Screening COc1ccc(Cn2nc(-c3ccccc3)c(N3CCCCC3)cc2=O)cc1 returned Six1-Eya2 blk -16, DT40 TDP1 no CPT 12µM*, TDP1 block 6%, CtBP-E1A blk -11, IL-1B inflam inh -232* and DT40 TDP1 CPT inconclusive.
O=C(C[n+]1c2ccccc2cc2ccccc21)c1ccc(F)cc1 was read as DT40 TDP1 no CPT 10µM* and DT40 TDP1 CPT inconclusive.
For COc1cc(OC)cc(C2=Cc3ccccc3C(CC(C)=O)N2c2ccc(C#CC3(O)CCCCC3)cc2)c1 (centres undefined) the results were Six1-Eya2 blk 9, DT40 TDP1 no CPT inconclusive, CtBP-E1A blk 6, IL-1B inflam inh -24 and DT40 TDP1 CPT inconclusive.
`Cc1cc(Br)cn2c(Cc3ccccc3)c(C3CCCCC3)nc12` gave Six1-Eya2 blk 1, DT40 TDP1 no CPT 16µM*, CtBP-E1A blk 0, IL-1B inflam inh 87 and DT40 TDP1 CPT 18µM*.
`O=C(/C=C/c1ccc([N+](=O)[O-])cc1)c1cccnc1` gave Six1-Eya2 blk 5, DT40 TDP1 no CPT inconclusive, TDP1 block 7%, CtBP-E1A blk 0, IL-1B inflam inh -14 and DT40 TDP1 CPT 15µM*.
For CCOC(=O)c1sc(-c2ccc(Cl)cc2)nc1O the results were Six1-Eya2 blk 1, DT40 TDP1 no CPT 1%, TDP1 block 3%, CtBP-E1A blk 7, IL-1B inflam inh 2 and DT40 TDP1 CPT 19%.
Cc1ccc(C(=O)O)cc1S(=O)(=O)N1CCSCC1 was read as Six1-Eya2 blk 0, DT40 TDP1 no CPT 12%, TDP1 block 0%, CtBP-E1A blk 17, IL-1B inflam inh 4 and DT40 TDP1 CPT -30%.
For CCOC(=O)C1=C(C)Nc2ccccc2N=C1N the results were Six1-Eya2 blk 0, DT40 TDP1 no CPT 11%, TDP1 block -5%, CtBP-E1A blk -1, IL-1B inflam inh 4 and DT40 TDP1 CPT -2%.
Screening O=C(NCC1CCCO1)C(C(=O)c1ccccc1)n1ccccc1=O (centres undefined) returned Six1-Eya2 blk 0, DT40 TDP1 no CPT 10µM*, TDP1 block 1%, CtBP-E1A blk 5, IL-1B inflam inh 8 and DT40 TDP1 CPT inconclusive.
CN(c1ccc(F)cc1)S(=O)(=O)c1ccc(Cl)c(C(=O)Nc2ccncc2)c1 was read as Six1-Eya2 blk -1, DT40 TDP1 no CPT 13µM*, CtBP-E1A blk -2, IL-1B inflam inh 33 and DT40 TDP1 CPT 18µM*.
For CC1CCN(C(=O)c2ccc(SCc3ccccc3F)c([N+](=O)[O-])c2)CC1 the results were Six1-Eya2 blk inconclusive, DT40 TDP1 no CPT inconclusive, TDP1 block 5%, CtBP-E1A blk -26, IL-1B inflam inh -60* and DT40 TDP1 CPT -11%.
COc1cccc(N(C(=O)c2nc3nccc(C)n3n2)c2nc3ccccc3s2)c1 was read as Six1-Eya2 blk -12, DT40 TDP1 no CPT inconclusive, TDP1 block 4%, CtBP-E1A blk -7, IL-1B inflam inh -92* and DT40 TDP1 CPT inconclusive.
Cc1onc(-c2ccccc2Cl)c1C(=O)NCc1nc(-c2ccc(C(F)(F)F)cc2)no1 was read as Six1-Eya2 blk -1, DT40 TDP1 no CPT 15µM*, TDP1 block 6%, CtBP-E1A blk 2, IL-1B inflam inh -76* and DT40 TDP1 CPT inconclusive.
COc1cccc(NC(=O)c2oc3ccccc3c2NC(C)=O)c1 was read as Six1-Eya2 blk 3, DT40 TDP1 no CPT -18%, TDP1 block -1%, CtBP-E1A blk 8, IL-1B inflam inh -16 and DT40 TDP1 CPT 2%.
For CC(C)(C)[C@H]1CCC(=O)N(CCSc2ccc(Br)cc2)CC1 the results were DT40 TDP1 no CPT 22µM* and DT40 TDP1 CPT inconclusive.
Screening CCCCCCNc1ncnc2c1sc1nc(N3CCOCC3)c3c(c12)CCCC3 returned DT40 TDP1 no CPT inconclusive, TDP1 block 0% and DT40 TDP1 CPT inconclusive.
COc1cc(C(=O)OCC(=O)NCc2ccc(F)cc2)ccc1OCC(C)C was read as Six1-Eya2 blk -1, DT40 TDP1 no CPT 16µM*, TDP1 block 2%, CtBP-E1A blk 7, IL-1B inflam inh -7 and DT40 TDP1 CPT inconclusive.
Screening Cc1ccc(S(=O)(=O)N2CC(O)C[C@H]2C(=O)OCC(=O)Nc2ccc(N3CCCCC3)cc2)cc1C (some centres undefined) returned Six1-Eya2 blk -22, DT40 TDP1 no CPT 18µM*, CtBP-E1A blk -17, IL-1B inflam inh -1 and DT40 TDP1 CPT inconclusive.
For CCN(C(=O)CSc1nnnn1-c1ccc(Cl)cc1)C1CCS(=O)(=O)C1 (centres undefined) the results were Six1-Eya2 blk -1, DT40 TDP1 no CPT -6%, TDP1 block 0%, CtBP-E1A blk -10, IL-1B inflam inh -6 and DT40 TDP1 CPT 0%.
Screening CN(C)c1ccc(-c2ccnc3c2CC(C)(C(=O)Nc2ccc(Cl)cc2)O3)cc1 (centres undefined) returned Six1-Eya2 blk inconclusive, DT40 TDP1 no CPT inconclusive, CtBP-E1A blk -12, IL-1B inflam inh -23 and DT40 TDP1 CPT inconclusive.
`COc1ccc(C2c3cc(OC)c(OC)cc3CC(=O)N2c2cccc(C#N)c2)cc1` (centres undefined) gave DT40 TDP1 no CPT inconclusive, TDP1 block 4% and DT40 TDP1 CPT inconclusive.
For COc1ccc([N+](=O)[O-])cc1N1C(=O)c2cccc3cccc(c23)C1=O the results were Six1-Eya2 blk 3, DT40 TDP1 no CPT -22%, TDP1 block 0%, CtBP-E1A blk -4, IL-1B inflam inh 16 and DT40 TDP1 CPT 5%.
O=C(c1ccccc1C(=O)N1CCN(c2ccc(F)cc2)CC1)N1CCN(c2ccc(F)cc2)CC1 was read as Six1-Eya2 blk -4, DT40 TDP1 no CPT 9.2µM*, TDP1 block 4%, CtBP-E1A blk -4, IL-1B inflam inh -4 and DT40 TDP1 CPT inconclusive.
Screening CC1=C(/C=C/C(C)=C/C=C/C(C)=C/C(=O)O)C(C)(C)CCC1O (centres undefined) returned DT40 TDP1 no CPT 21µM*, TDP1 block 11% and DT40 TDP1 CPT 26µM*.
Screening COc1ccc(C2C3=C(CCCC3=O)N(CC(=O)O)C3=C2C(=O)CCC3)cc1Br returned Six1-Eya2 blk inconclusive, DT40 TDP1 no CPT -1%, CtBP-E1A blk -4, IL-1B inflam inh -21 and DT40 TDP1 CPT 3%.
NC(=O)c1ccsc1NC(=O)CN1C(=O)NC2(CCCC2)C1=O was read as Six1-Eya2 blk 22, DT40 TDP1 no CPT -5%, TDP1 block 1%, CtBP-E1A blk 0, IL-1B inflam inh -1 and DT40 TDP1 CPT -10%.
